# Experimental data from PubChem BioAssay AID743279 (National Center for Advancing Translational Sciences (NCATS), 2014).
# Among all 360,000 compounds or so, about 17,000 (4.7%) were called active. About 5% were inconclusive and are not listed. Rule as the data show it: active = activity change below about -50%; inconclusive = mostly about -30% to -49%; inactive = weaker than that. What follows is part of a selection rich in actives, with near analogues and random picks from the rest.
# Assay: qHTS for Inhibitors of Inflammasome Signaling: IL-1-beta AlphaLISA Primary Screen
# Conditions: THP-1 LPS/ATP IL-1B secretion, 16 h; at 57.5 µM, stronger effect = lower value
# Procedure, shortened: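 THP-1 cells pretreated 1 hr with compounds (up to 57.5 uM final), then stimulated with LPS (250 ng/mL final) plus ATP (1.25 mM final); secreted IL-1B measured by AlphaLISA after 16 hr, decreased signal indicating inhibition.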
# % is scaled to controls: 0 for no effect and ±100 for the full control effect.
row,Compound,activity change
1,CN(Cc1nc2ccccc2c(=O)[nH]1)Cc1cc(=O)oc2ccc3ccccc3c12,0.506% (inactive)
2,CCOc1ccc(C(C)C)cc1S(=O)(=O)n1nc(C)cc1C,0% (inactive)
3,COc1cc(OC)cc(C(=O)NCCCn2ccnc2)c1,20.1% (inactive)
4,CC1(C)C(=O)CCC2(C)C1=CCC1C2C(=O)CC2(C)C1CCC2(O)C(=O)CO (configuration not stated),15.3% (inactive)
5,CSCCC(NC(=O)c1ccccc1)C(=O)N1CCN(Cc2ccc(Cl)cc2)CC1 (configuration not stated),-78.1% (active)
6,CCOC(=O)Nc1ccc(NC(=O)OCC)cc1,0.929% (inactive)
7,COc1ccc(C(C#N)=C2C=CC(=NO)c3ccccc32)cc1,-24.6% (inactive)
8,CNS(=O)(=O)c1ccc2c(c1)[nH]c(=S)n2C,-25% (inactive)
9,COc1ccc(CCNC(=O)COC(=O)Cc2cc(OC)c(OC)c(OC)c2)cc1,28% (inactive)
10,O=C(Nc1cccc(F)c1)NC1CCCc2ccccc21 (configuration not stated),-9.52% (inactive)
11,O=S1(=O)CCC(NC(=S)SCc2ccccc2Br)C1 (configuration not stated),-69% (active)
12,COc1cccc(-c2ccc(SCC(=O)N3CCN(c4ccccc4)CC3)nn2)c1,-69.3% (active)
13,Cc1ccc(Nc2nc(C)cc(C)c2C(N)=O)cc1,19.4% (inactive)
14,COc1ccccc1NC(=S)NC(=O)C(C)C,3.02% (inactive)
15,Cc1cccc(C)c1NC(=O)CNC(=O)c1ccc(N2CCOCC2)c([N+](=O)[O-])c1,-0.22% (inactive)
16,CCOC(=O)c1cnn(Cc2ccccc2Cl)c1N,0.436% (inactive)
17,Cc1c(NC(=O)C(C)OC(=O)c2ccccc2O)c(=O)n(-c2ccccc2)n1C (configuration not stated),2.66% (inactive)
18,N#Cc1ccc(OCC(=O)NC(=O)NC2CCS(=O)(=O)C2)cc1 (configuration not stated),-12.4% (inactive)
19,COc1ccc(C(=O)C2CCCN(Cc3cccn3-c3ccccn3)C2)c(C)c1 (configuration not stated),-99.7% (active)
20,O=C(CCNS(=O)(=O)c1ccccc1)NCCCc1ccccc1,14.3% (inactive)
21,CC(=O)Nc1ccc(C(=O)OCC(=O)Nc2ccc([N+](=O)[O-])cc2C(F)(F)F)cc1,-1.11% (inactive)
22,COc1cccc(CNS(=O)(=O)c2ccc3c(c2)N(C(C)=O)CCS3)c1,-9.03% (inactive)
